Laboratory results published in PubChem BioAssay (NCATS).
Inconclusive results are not listed. A call without a number means that no potency is given here. Calls of active or inactive are those of the source. Calls follow the shape of the dose curve; as a rule, active = well fitted cell-killing curve with a large enough effect; inconclusive = small, poorly fitted or top-dose-only effect, or effect the other way; inactive = flat fitted curve, though single readings scatter.

Assay: qHTS for Inhibitors of ATXN expression: Validation of Cytotoxic Assay (AID 588349)
Details: cytotoxicity counter-screen for ATXN expression inhibitors, cell viability; series mostly up to 57.1 µM
Description: Spinocerebellar ataxia type 2 (SCA2) is a multisystem neurodegenerative disease caused by a dominantly-acting mutation leading to expansion of a polyQ domain in the ataxin-2 protein (ATXN2). SCA2 patients develop progressive ataxia and later lose function in other neuronal systems. Prominent parkinsonian signs develop in some patients. Similar to many neurodegenerative disorders, no symptomatic or disease-modifying treatments are known.
The primary objective of project is to identify compounds inhibiting ATXN2 expression and to test them for efficacy in SCA2 mouse models. To this end, in a collaboration between Dr. Daniel Scoles and scientists at NCGC, a cell-based assay adapted to high-throughput screening has been developed to screen the NIH Molecular Libraries Small Molecule Repository (MLSMR). Confirmed qHTS active compounds will be tested for toxicity against the human neuron-like SH-SY5Y cell line. This line is the parental cell type used to generate the transgenic line used in the primary assay, and so should provide an isogenic control to test the inherent toxicity of qHTS actives.
NIH Chemical Genomics Center [NCGC]
NIH Molecular Libraries Probe Centers Network [MLPCN]
Assay Submitter (PI): Stefan Pulst and Daniel Scoles, University of Utah
HEK293 cultured cells will be dosed with titrated compounds and incubated for 72 hr at 37 degrees C. Toxicity will be assessed using the CellTiter Glo kit (Promega), which uses intracellular ATP concentration as a viability marker.
Potency is read from the fitted curve at half-maximal effect.

SMILES	Potency
c1ccc(C2CN3CCSC3=N2)cc1 (stereo not given)	inactive
CC(C)NC[C@H](O)COc1cccc2ccccc12	inactive
CN[C@H](CC(=O)O)C(=O)O	inactive
O=C(O)C1CCNCC1	inactive
O=C(O)CCC(=O)N1CCCC1C(=O)O (stereo not given)	inactive
CCCn1c(=O)c2[nH]c(C3CCCC3)nc2n(CCC)c1=O	inactive
CCCCCCCC/C=C\CCCCCCCC(=O)NCCc1ccc(O)c(O)c1	31.6 µM (active)
CN1C2CCC1CC(OC(c1ccccc1)c1ccccc1)C2 (stereo not given)	inactive
CC[C@H](NC(=O)c1c(C)c(-c2ccccc2)nc2ccccc12)c1ccccc1	inactive
Cc1cccc(C(=O)NCN2CCN(c3ccccc3C#N)CC2)c1	inactive
COc1cc(CNC(=O)CCCCCCC(C)C)ccc1O	inactive
NC/C=C\C(=O)O	inactive
Cc1nc2c(OCc3ccccc3)cccn2c1CC#N	inactive
CSC(N)=NCCC[C@H](N)C(=O)O	inactive
c1ccc2c(c1)CC(N1CCN(c3cccc4c3OCCO4)CC1)C2	inactive
CC(C)(C)NCC(O)COc1cccc2[nH]c(=O)[nH]c12 (stereo not given)	inactive
NCCCCN=C(N)N	inactive
CC(=O)O[C@H]1CC2(C)[C@@H](C[C@@H](O)[C@H]3[C@@]4(C)CC[C@@H](O)[C@@H](C)[C@@H]4CC[C@@]32C)C1=C(CCC=C(C)C)C(=O)O (stereo not given in full)	inactive
COc1ccccc1N1CCN(CCCCN2C(=O)c3ccccc3C2=O)CC1	inactive
N[C@H]1CONC1=O	inactive

SMILES	Potency
Nc1ncnc2c1nc(Sc1ccc(Cl)cc1)n2[C@H]1OC2COP(=O)(O)O[C@@H]2C1O (stereo not given in full)	inactive
NC1(C(=O)O)CCc2cc(C(=O)O)ccc21 (stereo not given)	inactive
N[C@H](C(=O)O)[C@H]1C[C@@H]1C(=O)O	inactive
[N-]=[N+]=Nc1ccc(C(=O)CSC[C@H](NC(=O)CC[C@H](N)C(=O)O)C(=O)NCC(=O)O)cc1	inactive
Cn1cc(C(F)(F)F)nc1-c1ccc(OCC(O)CNCCOc2ccc(O)c(C(N)=O)c2)cc1 (stereo not given)	inactive
COc1ccc(CCn2nnnc2C2(c3ccc(C)cc3)CC2)cc1	inactive
COc1cc(/C=C(\C#N)C(=O)Nc2nnc(C(F)(F)F)s2)ccc1OCc1ccc(C(F)(F)F)cc1C(F)(F)F	inactive
N#Cc1cc2nc(O)c(O)nc2cc1[N+](=O)[O-]	inactive
CC[n+]1c(/C=C/C=C2/N(C)c3ccccc3C2(C)C)sc2ccccc21	3.16 µM (active)
CC1C(=O)N(C)C(=O)c2nc[nH]c21 (stereo not given)	inactive
CC(=O)N[C@@H](Cc1c[nH]c2ccccc12)C(=O)OCc1cc(C(F)(F)F)cc(C(F)(F)F)c1	inactive
CSc1nc(N)c2ncn([C@@H]3O[C@H](COP(=O)(O)OP(=O)(O)O)C(O)[C@H]3O)c2n1 (stereo not given in full)	inactive
COc1cc(CC(=O)O)ccc1O	inactive
CCCc1c(OCCCOc2ccc(OCC(=O)O)cc2)ccc(C(C)=O)c1O	inactive
COC(=O)[C@H](NC(=O)c1cc(-c2ccccc2)nc2ccccc12)c1ccccc1	inactive
CCCCOc1cc(CC2CNC(=O)N2)ccc1OC (stereo not given)	inactive
NC(Cc1cccc(-c2ccccc2CP(=O)(O)O)c1)C(=O)O (stereo not given)	inactive
O=C(O)C1=CCCNC1	inactive
Cn1c(=O)c2[nH]c(C3CCCC3)nc2n(C)c1=O	inactive
Nc1ccc(N2C(=O)c3ccccc3C2=O)c(Cl)c1	inactive
